# Assay outcomes (PubChem)
# Shown are actives, neighbours in structure and some others; about 6.7% of the full set was active somewhere.
# C diff growth = inhibitors of Clostridium difficile growth. Clostridium difficile clinical isolate growth, OD600, 24 h; active compounds read low. growth activity, negative = inhibition, % at 16 µg/mL (by protocol). hit rate 0.25% among 86,000. AID 1259249;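 active = mean growth activity at or below -80% and every replicate also at or below -80%; inconclusive = mean at or below -80% but some replicate above -80%; inactive = mean growth activity above -80%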;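 note: 0% = DMSO wells and -100% = levofloxacin 16 µg/mL wells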
# Pf Dd2 inh = blocks growth of Plasmodium falciparum Dd2 parasites. P. falciparum Dd2 growth, SYBR Green, 72 h; active compounds read low. AID 1159554. hit rate 2.3% among 94,000. activity change, % at 10 µM; in the data active = activity change below about -80%; inconclusive = no clear call, values can overlap the other calls
# T cruzi growth-1 = blocks T. cruzi growth in NIH3T3 culture; inhibition, % at 8.34 µM; T. cruzi beta-gal in NIH3T3, GalScreen luminescence, 90 h; hit rate 5.9% among 77,000;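 active = mean inhibition above about 93%, with at least 55% of replicates each passing it, limit read from the data, passing the limit was not always enough; inconclusive = only one of those two conditions holds; inactive = neither condition holds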
# T cruzi growth-2 = Trypanosoma cruzi proliferation inhibition | shares compounds with T cruzi growth-1 | T. cruzi beta-gal in NIH3T3, GalScreen luminescence, 90 h | inhibition, % at 8.35 µM | hit rate 72% among 5,600;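 active = mean replicate inhibition above about 95% and at least 55% of replicates individually reaching it, limit read from the data; inconclusive = only one of the two criteria is met; inactive = neither criterion is met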
# T cruzi growth-3 = inhibitors of T. cruzi proliferation. hit rate 21% among 5,600. shares compounds with T cruzi growth-1. inhibition, % at 2.09 µM. T. cruzi beta-gal in NIH3T3, GalScreen luminescence, 90 h. AID 651740;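 active = mean inhibition above about 95%, with at least 55% of replicates also reaching it, limit read from the data; inconclusive = meets just one of the two conditions; inactive = meets neither condition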;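 note: plate controls were neutral control median for no effect and positive control median for full effect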
# NIH3T3 tox = kills mouse NIH/3T3 fibroblasts; shares compounds with T cruzi growth-1; NIH/3T3 viability, CellTiter-Glo ATP luminescence, 90 h; cytotoxicity (signal decrease), % at 8.35 µM; hit rate 14% among 5,600;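 active = mean signal decrease across replicates above about 35% based on untreated-well scatter, with enough replicates individually passing, limit read from the data; inconclusive = no rule stated though some were filed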;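 note: 0% = median of neutral control wells and 100% = median of positive control wells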
# 3T3 cytotox 2 = NIH/3T3 (mouse) viability loss | shares compounds with T cruzi growth-1 | NIH/3T3 viability, CellTiter-Glo ATP luminescence, 90 h | inhibition, % at 24.9 µM | hit rate 56% among 5,600 | AID 651744;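 active = mean loss of cell viability signal at or above a set limit, and enough replicates individually reaching it; inconclusive = meets only the mean limit or only the replicate share; inactive = meets neither condition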;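 note: 0% = median of neutral control wells and 100% = median of positive control wells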
# Starred values were filed as active, the others as inactive; u = inconclusive; x = not tested or not shown.
SMILES,C diff growth,Pf Dd2 inh,T cruzi growth-1,T cruzi growth-2,T cruzi growth-3,NIH3T3 tox,3T3 cytotox 2
COC(=O)[C@H]1[C@H](CO)[C@H]2Cn3c(ccc(C4=CCCC4)c3=O)[C@@H]1N2CC1CCCCC1,0,-9,33,x,x,x,x
CCCN1[C@@H]2Cn3c(ccc(-c4cccc(OC)c4)c3=O)[C@H]1[C@@H](C(=O)OC)[C@@H]2CO,2,4,x,x,x,x,x
O=C(Cc1ccccn1)N1CCCCN2[C@H](CO)[C@@H](c3ccc(-c4ccccc4F)cc3)[C@@H]2C1,8,-34,25,x,x,x,x
O=C(Cc1ccncc1)N1CCCCN2[C@H](CO)[C@H](c3ccc(C#CC4(O)CCCC4)cc3)[C@@H]2C1,3,13,93,x,x,x,x
O=C(Cc1ccccc1)N1C[C@H]2[C@@H](c3ccccc31)[C@@H](CO)N2Cc1ccccc1,-9,2,42,x,x,x,x
COC(=O)[C@H]1[C@H](CO)[C@H]2Cn3c(ccc(-c4ccccc4F)c3=O)[C@@H]1N2C(=O)C1CC1,-5,27,-18,x,x,x,x
COC(=O)[C@H]1[C@H](CO)[C@H]2Cn3c(cccc3=O)[C@@H]1N2C(=O)C1CC1,-4,x,-7,x,x,x,x
CN1[C@@H]2Cn3c(cccc3=O)[C@H]1[C@@H](C(=O)NCC1CC1)[C@@H]2CO,17,x,-33,x,x,x,x
CC(C)CC#Cc1ccc([C@@H]2[C@@H](CO)N3CCCCN(C(=O)Cc4ccccn4)C[C@H]23)cc1,-10,0,88,x,x,x,x
CCCN1[C@@H]2c3ccc(-c4ccccc4)c(=O)n3C[C@H]1[C@H](CO)[C@H]2C(=O)OC,-1,9,-2,x,x,x,x
CCCC#Cc1ccc([C@@H]2[C@H](CO)N3CCCCN(C(=O)Cc4ccccn4)C[C@@H]23)cc1,-6,-51,55,x,x,x,x
O=C(Cc1cccnc1)N1CCCCN2[C@H](C1)[C@@H](c1ccc(/C=C/c3ccccc3)cc1)[C@@H]2CO,1,-13,103*,105*,100*,48*,105*
COC(=O)[C@@H]1[C@@H](CO)[C@@H]2Cn3c(ccc(/C=C/c4ccccc4)c3=O)[C@H]1N2CC1CCCC1,15,-20,32,x,x,x,x
C[C@@H]1CN([C@H](C)CO)C(=O)c2c(c3ccccc3n2C)-c2ccccc2CO[C@H]1CN(C)C(=O)Oc1ccccc1,-3,-12,x,x,x,x,x
O=C(Cc1ccccc1)N1CC2(C1)[C@H](c1ccccc1)[C@H](CO)N2Cc1cccc(Cl)c1,-4,-33,x,x,x,x,x
Cc1ccccc1-c1ccc([C@H]2[C@@H](CO)N3CCCCN(C(=O)Cc4ccccn4)C[C@H]23)cc1,-10,-6,93,x,x,x,x
O=C(O)[C@@H]1[C@@H](CO)[C@@H]2Cn3c(ccc(-c4ccncc4)c3=O)[C@H]1N2C(=O)C1CCCC1,-2,19,x,x,x,x,x
O=C(Cc1ccccn1)N1CCCCN2[C@H](CO)[C@H](c3ccc(C#Cc4ccccc4)cc3)[C@@H]2C1,-18,-71,116*,109*,70,36*,46*
CC(C)CC#Cc1ccc([C@@H]2[C@H](CO)N3CCCCN(C(=O)Cc4ccccn4)C[C@@H]23)cc1,-10,-33,97*,108*,73,15,104*
Cc1ccccc1-c1ccc([C@@H]2[C@H](CO)N3CCCCN(C(=O)Cc4ccccn4)C[C@@H]23)cc1,-11,-9,u,91,64,11,65*
O=C(Cc1ccccn1)N1CCCCN2[C@@H](CO)[C@@H](c3ccc(-c4ccc(F)cc4)cc3)[C@@H]2C1,5,-48,u,73,60,1,41*
COc1ccc(-c2ccc([C@@H]3[C@H]4CN(C(=O)Cc5ccccc5)CCCCN4[C@H]3CO)cc2)cc1,4,-7,79,x,x,x,x
O=C(Cc1ccncc1)N1CCCCN2[C@H](CO)[C@@H](c3ccc(C#CC4(O)CCCC4)cc3)[C@@H]2C1,0,9,105*,1,-7,9,17
O=C(Cc1ccccn1)N1CCCCN2[C@H](C1)[C@@H](c1ccc(-c3ccc(F)cc3)cc1)[C@@H]2CO,-1,-35,46,x,x,x,x
CC=Cc1ccc2n(c1=O)C[C@@H]1[C@@H](CO)[C@H](C(=O)OC)[C@H]2N1CC1CCOCC1 (mixture of isomers),-10,x,50,x,x,x,x
SMILES,C diff growth,Pf Dd2 inh,T cruzi growth-1,T cruzi growth-2,T cruzi growth-3,NIH3T3 tox,3T3 cytotox 2
O=C(Cc1ccncc1)N1CCCCN2[C@H](C1)[C@H](c1ccc(C#Cc3ccccc3F)cc1)[C@@H]2CO,0,-49,24,x,x,x,x
O=C(Cc1cccnc1)N1CCCCN2[C@@H](CO)[C@@H](c3ccc(/C=C/c4ccccc4)cc3)[C@@H]2C1,22,-47,108*,97*,68,7,106*
C/C=C/c1ccc([C@H]2[C@H](CO)N3CCCCN(C(=O)Cc4cccnc4)C[C@@H]23)cc1,-2,37,88,x,x,x,x
O=C(Cc1ccccn1)N1CCCCN2[C@H](C1)[C@H](c1ccc(-c3ccc(F)cc3)cc1)[C@@H]2CO,2,9,92,x,x,x,x
O=C(Cc1ccccn1)N1CCCCN2[C@H](CO)[C@H](c3ccc(-c4ccccc4F)cc3)[C@@H]2C1,20,18,97*,109*,72,-11,-12
COC(=O)[C@@H]1[C@@H](CO)[C@@H]2Cn3c(ccc(-c4ccccc4F)c3=O)[C@H]1N2C(=O)C1CC1,-6,26,-24,x,x,x,x
COC(=O)[C@@H]1N[C@@H]2c3ccc(C4=CCCC4)c(=O)n3C[C@@H]2[C@H]1CO,-1,x,-29,x,x,x,x
COc1ccc(C#Cc2ccc([C@H]3[C@@H](CO)N4CCCCN(C(=O)Cc5ccncc5)C[C@@H]34)cc2)cc1,2,-45,108*,105*,69,41*,64*
C/C=C/c1ccc([C@H]2[C@H]3CN(C(=O)Cc4cccnc4)CCCCN3[C@H]2CO)cc1,1,15,3,x,x,x,x
COc1cccc(-c2ccc([C@@H]3[C@H]4CN(C(=O)Cc5ccncc5)CCCCN4[C@H]3CO)cc2)c1,-5,-10,114*,94,26,7,28
O=C(O)[C@H]1[C@H](CO)[C@H]2Cn3c(ccc(-c4ccccc4F)c3=O)[C@@H]1N2C(=O)Nc1ccccc1,-4,x,62,x,x,x,x
CCCNC(=O)[C@H]1[C@H](CO)[C@H]2Cn3c(cccc3=O)[C@H]2N1C,-3,x,7,x,x,x,x
COc1ccc(C#Cc2ccc([C@H]3[C@H]4CN(C(=O)Cc5ccncc5)CCCCN4[C@H]3CO)cc2)cc1,0,-64,107*,98*,-82,77*,98*
O=C(Cc1ccccn1)N1CCCCN2[C@H](CO)[C@@H](c3ccc(-c4ccccc4)cc3)[C@@H]2C1,-9,22,79,x,x,x,x
COc1ccc(-c2ccc([C@@H]3[C@@H](CO)N4CCCCN(C(=O)Cc5ccccc5)C[C@@H]34)cc2)cc1,3,3,75,x,x,x,x
